Data reported in article PMC4336329 (PLoS ONE, 2015).
Hit rate of the full screen: of about 310,000 compounds, about 14,000 (4.5%) showed an effect of 50% or more. Effects have a minus sign here. The sample holds strong results, similar compounds and a random draw of the others, so the mix is not that of the screen.

Target: human ether-à-go-go-related gene (hERG) potassium channel (human, UniProt Q12809)
Assay: primary screen, population patch clamp on CHO cells stably expressing hERG; higher = less effect of the substance
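Also: peak tail current of the secondary pulse compared with the same well before compound.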

human ether-à-go-go-related gene (hERG) potassium channel, sequence (Q12809 whole entry, looked up): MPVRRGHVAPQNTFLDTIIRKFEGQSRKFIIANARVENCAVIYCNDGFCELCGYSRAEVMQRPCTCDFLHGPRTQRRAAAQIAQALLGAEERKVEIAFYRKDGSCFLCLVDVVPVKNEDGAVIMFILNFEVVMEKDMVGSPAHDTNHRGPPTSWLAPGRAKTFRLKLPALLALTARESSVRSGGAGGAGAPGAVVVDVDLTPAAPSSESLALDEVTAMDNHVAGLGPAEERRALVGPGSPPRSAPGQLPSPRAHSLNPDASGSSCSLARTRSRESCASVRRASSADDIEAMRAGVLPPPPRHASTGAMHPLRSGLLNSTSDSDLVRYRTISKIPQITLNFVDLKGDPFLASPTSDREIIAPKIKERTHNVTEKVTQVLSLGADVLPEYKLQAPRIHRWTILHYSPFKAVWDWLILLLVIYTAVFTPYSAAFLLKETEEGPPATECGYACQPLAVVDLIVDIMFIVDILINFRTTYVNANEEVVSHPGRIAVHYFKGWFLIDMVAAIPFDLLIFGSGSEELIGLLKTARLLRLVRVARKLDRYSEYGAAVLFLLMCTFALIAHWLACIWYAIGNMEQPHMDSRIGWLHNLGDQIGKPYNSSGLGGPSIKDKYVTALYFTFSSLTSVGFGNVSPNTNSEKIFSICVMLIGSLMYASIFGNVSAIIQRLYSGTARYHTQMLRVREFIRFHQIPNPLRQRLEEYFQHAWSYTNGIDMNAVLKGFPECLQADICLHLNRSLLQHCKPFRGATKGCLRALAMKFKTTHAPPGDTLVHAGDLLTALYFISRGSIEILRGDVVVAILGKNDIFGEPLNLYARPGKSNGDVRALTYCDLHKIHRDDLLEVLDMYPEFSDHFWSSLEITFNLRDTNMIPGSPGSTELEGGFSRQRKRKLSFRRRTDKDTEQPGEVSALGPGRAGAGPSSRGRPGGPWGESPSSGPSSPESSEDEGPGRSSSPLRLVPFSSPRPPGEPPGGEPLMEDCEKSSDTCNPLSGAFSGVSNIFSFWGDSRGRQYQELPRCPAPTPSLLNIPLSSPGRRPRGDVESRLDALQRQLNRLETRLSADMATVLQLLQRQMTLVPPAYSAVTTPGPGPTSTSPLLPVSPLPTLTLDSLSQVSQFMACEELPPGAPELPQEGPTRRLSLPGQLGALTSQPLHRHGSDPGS

Row | SMILES | hERG current change (%, negative = inhibition) at 10uM
1 | CCOC(=O)CCc1c(C)nc(SCCN2CCCC2)c(C#N)c1C | -63.9%
2 | O=C(O)C(=O)O.O=C(c1ccco1)N1CCN(Cc2cccc([N+](=O)[O-])c2)CC1 | -20.3%
3 | CC(=O)NCCC(=O)N1CCCC(CNC(=O)c2ccc(-c3ccccc3)cc2)C1 (stereo not drawn) | -0.511%
4 | CCCCn1c(O)c(C(CC)=NCc2cc(OC)cc(OC)c2)c(=O)[nH]c1=O | -13.8%
5 | CCn1c(=O)c2ccccc2n(Cc2ccc([N+](=O)[O-])cc2)c1=O | -77%
6 | O=C(CSC1CS(=O)(=O)c2cc([N+](=O)[O-])ccc21)NNC(=O)c1ccc(Cl)cc1 (stereo not drawn) | -74%
7 | COc1ccc(Nc2nc(NCCCN3CCOCC3)nc(N)c2[N+](=O)[O-])cc1 | -22%
8 | CCCCNC(=S)NC(=O)c1ccc(Cl)cc1Cl | 22.7%
9 | Cc1cc(C)n(CCNC(=O)CC2C(=O)NCCN2Cc2ccccc2C(F)(F)F)n1 (stereo not drawn) | 8.81%
10 | CC(C)OCCCn1c(=O)c2ccccc2n2c(CCC(=O)N3CCN(c4ccccn4)CC3)nnc12 | -71.1%
11 | O=C(Nc1ccccc1F)c1ccc(CN2CCN(c3ccccc3)CC2)cc1 | -70.7%
12 | CCOc1ccccc1NC(=O)CN1CCN(C(=O)C2CCCO2)CC1 (stereo not drawn) | -10.6%
13 | CCOc1ccc(CCNC(=O)COC(=O)C2CCN(c3ccc(C(F)(F)F)cn3)CC2)cc1OCC | -10.9%
14 | CC(=O)c1cccc(NC(=O)CCCN(C)S(=O)(=O)c2ccc(F)cc2)c1 | -2.1%
15 | c1cnc(NCCNc2ncccn2)nc1 | 9.05%
16 | CCCc1cc(=O)[nH]c(SCC(=O)N(CC)Cc2ccccc2)n1 | 7.9%
17 | O=C1CC2(CCCCCC2)Oc2ccccc21 | -6.74%
18 | CS(=O)(=O)N(CC(=O)NCCSCc1c(F)cccc1Cl)c1cccc([N+](=O)[O-])c1 | -15.9%
19 | C#Cc1ccc(CN2CCN(Cc3ccsc3)C(CCO)C2)cc1 (stereo not drawn) | -34.6%
20 | CC(C)NC(=O)C1(O)c2ccccc2NC(=O)N1c1ccc(Cl)c(Cl)c1 (stereo not drawn) | 9.1%
21 | CCN(CC(=O)NCc1ccc(Cl)cc1)C(=O)CSCC(=O)Nc1ccc(OC)cc1 | -66.7%
22 | CN(CCOc1ccccc1)C(=O)c1cc([N+](=O)[O-])ccc1N1CCOCC1 | -27.3%
23 | COc1ccccc1N1CCN(C(=O)c2cc(-c3ccc(F)cc3)on2)CC1 | 19.1%
24 | C/C(=N\NC(=O)c1cccc(N/N=C(\C)c2ccc([N+](=O)[O-])cc2)c1)c1ccc([N+](=O)[O-])cc1 | 1.39%
25 | O=C(NCCn1cccn1)c1ccc(OC2CCN(CCc3ccccc3)CC2)cc1 | -41.3%
26 | O=C(NCc1ccco1)c1cccc(S(=O)(=O)N2CCCCC2)c1 | -24.7%
27 | CCn1c(=O)c(=O)n(CC)c2cc(S(=O)(=O)Nc3ccc(C)cc3)ccc21 | 7.02%

Row | SMILES | hERG current change (%, negative = inhibition) at 10uM
28 | CN(C)C(CNC(=O)c1ccccc1OCc1ccc(Cl)cc1)c1ccco1 (stereo not drawn) | -60.3%
29 | COc1ccc(CN2CCN(Cc3ccccc3F)CC2)cc1.O=C(O)C(=O)O | -43.2%
30 | O=C(CN1C(=O)c2ccccc2C1=O)NCc1ccncc1 | -33.1%
31 | CCCCn1c(O)c(/C(C)=N/NC(=O)Nc2ccccc2)c(=O)[nH]c1=O | 7.7%
32 | Cc1cc(NCCN2CCOCC2)n2c(nc3ccccc32)c1C#N | -6.09%
33 | CCn1c(CNC(=O)Cc2ccc(OC)cc2)nnc1SCC(=O)Nc1nccs1 | -5.75%
34 | O=C(Cc1ccccc1)Nc1cc([N+](=O)[O-])ccc1N1CCOCC1 | -36.2%
35 | CC(=O)c1c(N)n(C)c(=O)n(C)c1=O | -4.24%
36 | COCCN=c1scc(-c2cccs2)n1/N=C(\C)c1ccco1 | -2.51%
37 | O=C(Nc1ccc(CN2CCOCC2)cc1)c1ccc(-c2ccc(Cl)cc2Cl)o1 | -7.54%
38 | Cc1ccccc1N1CC(C(=O)Nc2ccc(S(=O)(=O)N3CCCC3)cc2)CC1=O (stereo not drawn) | 3.59%
39 | COc1ccc(Cc2noc(CN(C)CCc3ccccc3)n2)cc1OC | 7.3%
40 | O=C(CSC(=S)N1CCOCC1)Nc1nccs1 | -1.54%
41 | COc1ccc2[nH]c(=O)c(CN(CC3CCCO3)C(=O)Nc3ccccc3)cc2c1 (stereo not drawn) | -2.72%
42 | COc1ccc(/C=C/CN2CCN(CCc3ccccc3)C(CCO)C2)cc1 (stereo not drawn) | -71.9%
43 | CCOC(=O)C1(CC2CC2)CCN(C(=O)c2cc(OC)nc3ccccc23)CC1 | -12.9%
44 | Oc1ccc(CNCC2COc3ccccc3O2)cc1 (stereo not drawn) | 4.89%
45 | CC(C1CCN(Cc2cn(C)nc2-c2cccc(Cl)c2)CC1)N1CCOCC1 (stereo not drawn) | -26.9%
46 | O=C(/C=C/c1ccccc1[N+](=O)[O-])N1CCCCC1 | -2.55%
47 | Cc1ccc2[nH]c3c(=O)n(CCCN4CCN(C)CC4)cnc3c2c1 | -37%
48 | CCN(CC(=O)NCCc1ccc(S(N)(=O)=O)cc1)Cc1nc2cc(OC)c(OC)cc2c(=O)[nH]1 | 0.804%
49 | O=S(=O)(NCC(c1cccnc1)N1CCOCC1)c1ccc(Cl)cc1 (stereo not drawn) | 4.89%
50 | O=C(Nc1cccc(C(F)(F)F)c1)c1cncs1 | 20%
51 | CC(Oc1cccc2c1OC(C)(C)C2)C(=O)O (stereo not drawn) | -5.47%
52 | O=C(C1CCCN(S(=O)(=O)c2cc(Cl)ccc2Cl)C1)N1CCCC1 (stereo not drawn) | -19.5%
53 | Cc1ccc2cc(C#N)c(N3CCN(C(=O)c4cccs4)CC3)nc2c1 | -34.2%
54 | Cc1cc(C)n2nc(CC(=O)NC3CCCCCC3)nc2n1 | 5.03%
